Several values for one entry are separate records, joined by “and”; a condition that tells them apart may be missing. Equal entries are not always repeated. Compounds without any hit were thinned out: in the full panel of roughly 83,000, 20% have a hit.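 For each line, cells grew in 96-well plates with the test compound present at a single concentration for 48 hours.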 Activity calls are given as the source filed them. Rule for the calls: active = growth percent below 10; inactive = the rest.

The assay has as its system MDA-MB-468 breast. Nature of the assay: NCI-60 one-dose screen, 48 h (100 = growth as untreated, 0 = no growth, -100 = all killed). The settings on record: 10 µM unless noted.
Turning to `O=C(Cn1cc(COc2ncnc3c2cnn3-c2ccccc2)nn1)Nc1cccc2ccccc12`, the growth is 86.5% (inactive).
`O=S(=O)(Nc1cc(Sc2nc3ccccc3s2)c(O)c2ccccc12)c1ccc2ccccc2c1`: the growth was -0.0972% (active).
To `O=Nc1ccc(NC(=O)Nc2ccc([N+](=O)[O-])cc2)cc1` belongs 96% (inactive); to `O=C1Nc2ccccc2C12CC(c1ccccc1)=NN2` (stereo not given), 66.4% (inactive).
Take `Fc1ccc(Nc2ccc3c(OCCCN4CCOCC4)cccc3n2)cc1F`: the growth was 46.3% (inactive).
`CN(C)CCNc1nc2c3cc(Cl)ccc3nn2c2ccccc12`: the growth was 74.2% (inactive).
To `Nc1c(C(=O)Nc2ccccc2)sc2nc3c(cc12)CN(CCc1ccccc1)CC3` belongs 107% (inactive); to `CCOC(=O)C1=C(N)Oc2c(sc3c(F)cccc23)C1c1ccc(O)cc1` (stereo not given), 15.3% (inactive); to `COc1cc2c(c(OC)c1OC)C(=O)CC(c1cccc(NC(=O)c3ccc(Br)cc3)c1)O2` (stereo not given), 12.1% (inactive).
For `COc1ccc(-c2ccc(-c3ccc(C(=N)N)cn3)s2)cc1`, the growth was 72.6% (inactive).
The same measure for `CCN(CC)CCOC(=O)c1ccc(NC(=O)Nc2cccc(Cl)c2)cc1`: 103% (inactive).
The same measure for `C=C1C(=O)O[C@@H]2[C@H]3[C@H](COC(C)=O)[C@@H](OC(C)=O)C[C@H]3C(=C)[C@@H](O)C[C@@H]12`: 77% (inactive); for `CC(CN(C)C)CN1c2ccccc2Sc2ccccc21` (stereo not given): 40.2% (inactive) and 73.1% (inactive) and 64% (inactive).
To `NC(CCl)=NCCC[C@H](N)C(=O)O` belongs 91.8% (inactive); to `COC(=O)c1ccc(NC(=O)CSc2nc3ccccc3c(=O)n2-c2ccccc2)cc1`, 104% (inactive); to `Brc1cc(-c2cc(-c3ccc4c(c3)OC=CO4)[nH]n2)cs1`, 30% (inactive).
As for `COc1ccc(Nc2ncccc2/C=C/C(=O)c2cc(OC)c(OC)c(OC)c2)cc1`, the growth was -62.1% (active).
Turning to `CCNCC(C)(C)O`, the growth is 115% (inactive).
Turning to `CCN(CC)c1ccc2nc3ccc(=[N+](CC)CC)cc-3oc2c1`, the growth is -46.6% (active).
Regarding `CN1CCN(Cc2ccc(NC(=O)c3cncc(C#Cc4cnc5ccc(OCC6(C)COC6)nn45)c3)cc2C(F)(F)F)CC1`, the growth is -73.8% (active).
In the case of `Oc1c(N=Nc2nn[nH]n2)ccc2ccccc12`, the growth was 85.3% (inactive).
Take `O=S1(=O)C=C(c2ccccc2)C(c2ccccc2)=C1`: the growth is -68.5% (active).
Regarding `CS(=O)(=O)Nc1cc(-c2ccc3ncnc(Nc4cccc(Cl)c4)c3c2)cnc1Cl`, the growth is -55.7% (active).
Take `CON1CCC[C@]2(C)[C@H]3CC[C@@H]4[C@H]5[C@@H](O)C(C)(C)CC[C@]5(CO)CC[C@@]4(C)[C@]3(C)CC[C@H]2C1(C)C`: the growth was 114% (inactive).
The same measure for `CCN(CC)CCCC(C)Nc1cc(-c2ccc(C(F)(F)F)cc2)c(C#N)c2nc3ccccc3n12` (stereo not given): -23.6% (active); for `CC/C=C\C/C=C\C[C@H]1C/C=C2/C(=O)C=C[C@@H]2C/C=C\CCC(=O)O1`: -8.25% (active); for `COc1cc2ccnc(C=O)c2cc1OC`: 82.5% (inactive).
The same measure for `Brc1ccc(SCN(CSc2ccc(Br)cc2)Cc2ccccc2)cc1`: 98.3% (inactive); for `Cn1cc(-c2nonc2-c2c[nH]c3ccccc23)c2ccccc21`: -4.56% (active); for `COc1cccc2c1C(=O)c1c(O)c3c(c(O)c1C2=O)C[C@@](O)(/C(C)=N/NC(=O)c1ccc(Cl)cc1)C[C@@H]3OC1CC(N)C(O)C(C)O1` (stereo not given in full): -65.1% (active).

These data come from PubChem BioAssay (NCI).
